Results on 8 compounds are retold here after PubChem BioAssay.

Molecules are shown by their SMILES. Calls of active or inactive are those of the source. Unless noted, how the calls were made is not given here.

Test [1] can be described thus: compound effects on lung adenocarcinoma cell viability – A549, calcein-AM fluorescence, 48 h, basal, profiling panel (AID 1162). Further: test concentration not given here. Particulars: higher = more signal.
Test [2] in a line: compound effects on differentiated 3T3-L1 adipocyte viability – cell-based, 3T3-L1 adipocytes, calcein-AM fluorescence, 48 h, basal, profiling panel (AID 1163). Further: test concentration not given here. The conditions noted are these: 3T3-L1 adipocytes viability, higher = more signal.
The nature of test [3]: compound effects on hepatocellular carcinoma cell viability – HepG2, calcein-AM fluorescence, 48 h, basal, profiling panel (AID 1164). Further: test concentration not given here. The conditions noted are these: higher = more signal.
Test [4] is described as follows: compound effects on multiple myeloma cell viability – MM1S, calcein-AM fluorescence, 48 h, basal, profiling panel (AID 1165).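 Further: viability of MM1S multiple myeloma cells under basal unstimulated conditions; test concentration not given here.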 Particulars: higher = more signal.
Test [5] can be described thus: calcein-AM signal in unstimulated myeloma cells – cell-based, calcein-AM fluorescence, 48 h, PK04 Diversity Set, profiling panel (AID 1166).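 Further: cells grown under basal conditions without added stimulus; test concentration not given here.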 Particulars: RPMI8226 myeloma viability, higher = more signal.
Test [6] is described as follows: JC-1 mitochondrial signal, unstimulated HepG2 cells – cell-based, JC-1 fluorescence, 24 h, 100 nL compound, profiling panel (AID 1167). Further: test concentration not given here. Particulars: HepG2 mitochondrial potential, higher = more signal.
Test [7] in a line: JC-1 mitochondrial signal, unstimulated adipocytes – cell-based, JC-1 fluorescence, 3T3-L1 adipocytes, 24 h, 100 nL compound, profiling panel (AID 1168). Further: test concentration not given here. Particulars: JC-1 mitochondrial fluorescence, higher = more signal, called active from +8 up or from −8 down.
Test [8] in a line: JC-1 mitochondrial signal, unstimulated myeloma cells – cell-based, JC-1 fluorescence, RPMI8226, 24 h, 100 nL compound, profiling panel (AID 1169). Further: test concentration not given here. Particulars: JC-1 mitochondrial potential fluorescence, higher = more signal.
A short description of test [9]: JC-1 mitochondrial signal, unstimulated MM1S myeloma – cell-based, JC-1 fluorescence, 24 h, 100 nL compound, profiling panel (AID 1170). Further: test concentration not given here. The conditions noted are these: MM1S mitochondrial potential, higher = more signal.
Test [10] can be described thus: resazurin metabolic signal in A549 cells – cell-based, resazurin fluorescence, 24 h, PK04 Diversity Set, profiling panel (AID 1171). Further: test concentration not given here. The conditions noted are these: A549 viability, higher = more signal, called active from +8 up or from −8 down.
Test [11] can be described thus: resazurin metabolic signal in HepG2 cells – cell-based, resazurin fluorescence, 24 h, PK04 Diversity Set, profiling panel (AID 1172). Further: test concentration not given here. The conditions noted are these: HepG2 viability, higher = more signal.
Test [12] is described as follows: budding yeast growth changes without added modifier – OD600, strain BY4716, 24 h, basal condition, primary screen (AID 1173). The conditions noted are these: S. cerevisiae BY4716 growth, OD600, 24 h; higher = more signal, called active from +8 up or from −8 down.
The nature of test [13]: viability profiling in MM1S myeloma cells – cell-based, resazurin fluorescence, basal, 24 h, PK04 Diversity Set, profiling panel (AID 1174). Further: test concentration not given here. Particulars: higher = more signal, called active from +8 up or from −8 down. In general terms: Resazurin is reduced to fluorescent resorufin, in cell work by metabolically active cells.
For test [14], the target named is Dihydroorotate dehydrogenase (quinone), mitochondrial (Plasmodium falciparum (isolate 3D7)) (UniProt Q08210). Briefly: inhibition of P. falciparum DHODH – biochemical, C-terminal His tag, absorbance 600 nm, primary screen (AID 1175).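 Further: recombinant parasite enzyme with a five histidine tag at its C terminus; test concentration not given here.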 Particulars: PfDHODH enzyme, DCIP absorbance 600 nm; higher = more signal, called active from +8 up or from −8 down.
A short description of test [15]: inhibition of PAO1 biofilm formation – strain PAO1, LB-PBS medium, absorbance 600 nm, primary screen (AID 1176). Further: test concentration not given here. Particulars: P. aeruginosa PAO1 growth/biofilm, A600, 12 h; higher = more signal.
A short description of test [16]: growth modulation of vineyard yeast isolate – strain RM11-1a, OD600, basal, 24 h, primary screen (AID 1177).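 Further: cultures grown under basal conditions with no added stressor; test concentration not given here.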 The conditions noted are these: S. cerevisiae RM11-1a growth, OD600, 24 h; higher = more signal, called active from +8 up or from −8 down.
Test [17] can be described thus: growth of efflux-deficient E. coli DRC39 – strain DRC39, OD650, 24 h, E. coli filamentation inducers, primary screen (AID 1178).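 Further: growth measured as culture turbidity by optical density at 650 nm; test concentration not given here.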 The conditions noted are these: E. coli DRC39 acrAB, higher = more signal, called active from +8 up or from −8 down.
Test [18] is described as follows: growth of efflux-deficient E. coli DRC39 – strain DRC39, OD650, 48 h, E. coli filamentation inducers, primary screen (AID 1179).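 Further: screen aims at cell division blockers that make cells filament.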 Particulars: E. coli DRC39 delta-acrAB growth, higher = more signal, called active from +8 up or from −8 down.
A short description of test [19]: viability profiling in RPMI8226 myeloma cells – cell-based, resazurin fluorescence, basal, 24 h, PK04 Diversity Set, profiling panel (AID 1180).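 Further: RPMI8826 multiple myeloma cell line at 5000 cells per well; test concentration not given here.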 The conditions noted are these: higher = more signal.
Test [20] addresses E3 ubiquitin-protein ligase XIAP (Homo sapiens) (UniProt P98170). Briefly: small molecules binding XIAP protein – biophysical, small-molecule microarray, fluorescence 635 nm, primary screen (AID 1181).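 Further: score merges 667 nm emission and signal to noise over triplicate slides.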 The conditions noted are these: higher = more signal.

Chain of E3 ubiquitin-protein ligase XIAP (Homo sapiens) (P98170 whole entry, looked up): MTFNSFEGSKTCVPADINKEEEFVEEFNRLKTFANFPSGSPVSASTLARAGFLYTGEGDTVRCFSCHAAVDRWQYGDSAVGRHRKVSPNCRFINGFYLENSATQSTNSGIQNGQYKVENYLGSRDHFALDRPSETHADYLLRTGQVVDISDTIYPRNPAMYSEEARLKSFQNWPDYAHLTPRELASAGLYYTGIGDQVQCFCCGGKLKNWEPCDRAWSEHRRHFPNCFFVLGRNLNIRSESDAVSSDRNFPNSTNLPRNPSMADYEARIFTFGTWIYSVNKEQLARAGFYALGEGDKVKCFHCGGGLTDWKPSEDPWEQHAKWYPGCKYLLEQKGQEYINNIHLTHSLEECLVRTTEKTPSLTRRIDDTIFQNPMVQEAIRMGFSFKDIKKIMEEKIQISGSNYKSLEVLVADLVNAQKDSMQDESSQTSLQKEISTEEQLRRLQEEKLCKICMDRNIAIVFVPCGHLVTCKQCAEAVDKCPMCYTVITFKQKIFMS
Chain of Dihydroorotate dehydrogenase (quinone), mitochondrial (Plasmodium falciparum (isolate 3D7)) (Q08210 whole entry, looked up): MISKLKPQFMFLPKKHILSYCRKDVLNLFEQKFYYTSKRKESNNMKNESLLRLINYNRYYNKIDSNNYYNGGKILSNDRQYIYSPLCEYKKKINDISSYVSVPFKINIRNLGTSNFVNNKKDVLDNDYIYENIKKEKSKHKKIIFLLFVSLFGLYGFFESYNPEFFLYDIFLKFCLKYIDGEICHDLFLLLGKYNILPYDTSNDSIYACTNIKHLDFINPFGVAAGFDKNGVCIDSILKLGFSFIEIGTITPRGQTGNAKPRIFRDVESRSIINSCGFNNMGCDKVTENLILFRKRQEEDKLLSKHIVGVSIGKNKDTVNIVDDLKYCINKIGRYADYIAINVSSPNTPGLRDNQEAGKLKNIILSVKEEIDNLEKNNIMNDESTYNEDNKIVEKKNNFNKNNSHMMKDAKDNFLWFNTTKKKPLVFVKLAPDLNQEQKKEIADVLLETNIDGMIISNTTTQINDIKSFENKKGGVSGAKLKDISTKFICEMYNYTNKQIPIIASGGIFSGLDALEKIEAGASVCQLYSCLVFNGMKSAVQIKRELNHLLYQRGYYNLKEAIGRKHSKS

As to `CCCC[C@@H]1C[C@H]1[C@@H](NC(=O)c1cccs1)c1ccc(-c2ccccc2)cc1`, the z-score is -0.997 in test [1]; -0.537 in [2]; -0.0352 in test [3]; -0.802 in test [4]; -0.38 in test [5]; 0.565 in [6]. In addition, the z-score was -1.56 (inactive) in [7]; -0.233 in test [8]; -0.815 in test [9]; 1.71 (inactive) in [10]; 1.13 in [11]; 0.748 (inactive) in test [12]. The z-score in test [13] is 0.921 (inactive); in test [15] it was 1.03 (inactive); in test [16], 0.822 (inactive); in test [17], -0.409 (inactive); in test [18] it was -0.384 (inactive); in test [19] it was 0.661. Moreover, the composite z-score was -1.02 (inactive) in [14] and 0.416 in [20].

With `O=C1c2ccccc2[C@](Cc2ccccc2I)(C(=O)NCCN2CCOCC2)[C@H](c2ccc(CO)cc2)N1C1CCCCC1`, the z-score in test [1] was 0.668; in test [2], 0.195; in test [3], 1.52; in test [4], -0.196; in test [5], -1.22; in test [6], 1.36. Besides, the z-score in [7] is -1.01 (inactive); in [8] it was -0.385; in test [9], -0.96; in test [10], -0.112 (inactive); in test [11], -0.16; in test [12] it was -1.21 (inactive). The z-score in test [13] is -0.526 (inactive); in test [15], 0.531 (inactive); in [16], 0.358 (inactive); in test [17], 0.29 (inactive); in [18] it was 0.205 (inactive); in test [19], -0.954. The composite z-score in [14] is -0.119 (inactive); in test [20] it was 0.0623.

With `C=C(COC)/C(=C/C[C@H](OC(C)=O)c1ccc(CO)o1)c1cc(C(=O)OC)ccc1OC`, the z-score in [1] is -0.588; in test [2], 0.635; in test [3], -0.603; in test [4], -0.659; in test [5], -0.0381; in test [6], -0.527. In addition, the z-score in test [7] was -0.29 (inactive); in test [8] it was -0.0437; in [9], 0.000891; in test [10] it was -0.369 (inactive); in test [11] it was -0.613; in test [12] it was -0.0209 (inactive). In addition, the z-score in test [13] is -0.891 (inactive); in [15], -0.317 (inactive); in test [16] it was -0.253 (inactive); in [17] it was -1.38 (inactive); in test [18], -0.816 (inactive); in [19] it was -0.746. Also, the composite z-score in [14] is -6.52 (inactive); in test [20], 0.0101.

Turning to `COC(=O)[C@@]1(Cc2ccc(F)cc2)[C@H]2c3cc(C(=O)N(C)C)n(Cc4cc(F)c(F)c(F)c4)c3C[C@H]2CN1C(=O)c1ccccc1`, the z-score in [1] is -0.917; in [2], -0.147; in test [3], 0.178; in test [4], -0.711; in test [5], -1.93; in [6] it was 0.345. Besides, the z-score in test [7] is -1.26 (inactive); in test [8] it was -0.803; in test [9], -1.75; in test [10] it was -2.68 (inactive); in [11], -2.13; in test [12], 1.56 (inactive). The z-score in test [13] was -1.97 (inactive); in test [15], 0.15 (inactive); in [16], 1.16 (inactive); in test [17] it was -0.194 (inactive); in test [18] it was 0.38 (inactive); in test [19] it was -3.47. Also, the composite z-score in test [14] was 0.349 (inactive); in test [20], 0.157.

With `CN1C=C(C(=O)OCCS(C)(=O)=O)C(C(=O)OCCS(C)(=O)=O)=CC(c2ccc(CO)cc2)=CC1C1CC1` (stereo not given), the z-score in test [1] was 1.39; in test [2] it was -0.0622; in [3], 1.28; in [4], -0.807; in test [5], -0.75; in test [6] it was 2.14. Further, the z-score in [7] was -0.9 (inactive); in test [8], 0.167; in [9], -0.919; in [10], -0.267 (inactive); in test [11], -0.15; in test [12], -1.68 (inactive). The z-score was -0.83 (inactive) in [13]; -0.447 (inactive) in test [15]; 0.0635 (inactive) in [16]; 0.815 (inactive) in [17]; 0.63 (inactive) in test [18]; -0.189 in [19]. Further, the results for the composite z-score in test [14] and in [20] were -0.524 (inactive) and -0.359, respectively.

For `O[C@@H](Cc1ccccc1)[C@H]1C2C=CCCC=C2CN1Cc1cccc(Cl)c1` (stereo not given in full), the z-score in [1] was 0.675; in test [2], -0.0495; in [3], 1.31; in test [4], -3.23; in test [5], -2.25; in test [6] it was -0.241. For the same compound, the z-score in test [7] was -0.173 (inactive); in test [8] it was -0.771; in test [9], -2.86; in test [10] it was -0.462 (inactive); in test [11], 0.318; in test [12], -4.3 (inactive). Also, the z-score in test [13] was -0.686 (inactive); in [15] it was 1.27 (inactive); in [16], -0.068 (inactive); in test [17], 0.779 (inactive); in test [18] it was 0.73 (inactive); in [19], -0.0704. Besides, the figures for the composite z-score in [14] and in test [20] were -0.255 (inactive) and -0.365, respectively.

As to `O=C(c1ccccc1)N1C(=O)[C@]2(COC(c3ccc(OCCCO)cc3)=N2)Cc2ccccc21`, the z-score in [1] was -0.525; in test [2] it was 0.6; in test [3] it was -0.92; in [4], -1.72; in [5] it was -3.77; in test [6], -1.23. In addition, the z-score in test [7] was -0.03 (inactive); in [8], -1.26; in test [9], -1.49; in [10], -0.272 (inactive); in [11], 0.0993; in test [12], -1.67 (inactive). Besides, the z-score in [13] was -1.96 (inactive); in [15], 0.95 (inactive); in test [16], 0.349 (inactive); in test [17], 0.107 (inactive); in test [18], -0.26 (inactive); in test [19], -1.24. In addition, the values for the composite z-score in test [14] and in [20] were 0.201 (inactive) and 0.0479, respectively.

`C=CCOC(=O)[C@@H]1[C@H]2C(=O)O[C@H](c3ccccc3)[C@H](c3ccccc3)N2[C@H](c2ccc(OCCOC(=O)[C@H]3C[C@H]4C(=O)N5CCC[C@H]5C(=O)N4[C@H]3c3ccc(O)cc3)cc2)[C@@]12C(=O)Nc1ccc(I)cc12`: the z-score in [1] was 0.0077; in [2], 0.205; in test [3] it was -1.02; in test [4], -1.75; in [5], -1.31; in test [6] it was -1.7. In addition, the z-score in test [7] was 1.24 (inactive); in [8] it was -0.81; in test [9], -1.27; in test [10], -0.685 (inactive); in [11], -0.91; in test [12] it was 0.148 (inactive). The z-score in test [13] was 0.119 (inactive); in test [15], 3.16 (inactive); in test [16], 1.27 (inactive); in test [17], 0.0092 (inactive); in [18], -0.743 (inactive); in [19] it was -0.432. Further, the composite z-score in [14] was 1.01 (inactive); in test [20], -0.02.
